Results filed as inconclusive are left out. Activity calls are given as the source filed them. How the source made its calls: active means hit-call score of the fitted dose curve at least 0.9, where 1 is the maximum; inconclusive means response in the unintended direction; inactive means score below 0.9.
Assays:
[1] = ACEA_AR_antagonist_AUC_viability: ACEA Biosciences xCELLigence Real-Time Cell Analysis on Androgen Receptor Antagonism for Viability (AID 2283776);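 further: 22Rv1 human prostate cancer cells growing on impedance electrode plates; area under impedance growth curve at 80 h after dosing as viability; hits lower the growth signal relative to DMSO meaning cytotoxicity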
Method in brief: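 Viability endpoint from label-free cell-index monitoring: 22Rv1 cultures treated with an eight-point 1:4 dilution series starting at 100 uM final, AUC at 80 h fitted against DMSO.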

[2] = ACEA_AR_agonist_AUC_viability: ACEA Biosciences xCELLigence Real-Time Cell Analysis on Androgen Receptor Agonism for Viability (AID 2283775)
Method in brief: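 22Rv1 cells; impedance growth kinetics; 8-pt 1:4 dilutions from 100 uM top final, ≤0.5% DMSO; n = 2; 80 h read; AUC viability, loss-of-signal vs DMSO.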

SMILES: CCCCOCCOCCOCCOCCO
- outcome [1]: inactive

SMILES: CC(=O)OCCC(C)CC(C)(C)C (configuration not stated)
- outcome [2]: inactive
- outcome [1]: inactive

SMILES: CCCC/C=C\CCCCCCCCCC=O
- outcome [2]: inactive
- outcome [1]: inactive

SMILES: CCCCCCCCC=O
- outcome [2]: inactive
- outcome [1]: inactive

SMILES: CC1=CC(=O)NS(=O)(=O)O1
- outcome [2]: inactive
- outcome [1]: inactive

SMILES: O=C1c2ccccc2C(=O)N1SC1CCCCC1
- outcome [1]: inactive

SMILES: CC(=O)OCCOC(C)=O
- outcome [1]: inactive

SMILES: NC(=O)NC1NC(=O)NC1=O (configuration not stated)
- outcome [2]: inactive
- outcome [1]: inactive

SMILES: CC1(C)C(=O)N(Br)C(=O)N1Cl
- outcome [2]: inactive
- outcome [1]: inactive

SMILES: CC(C)(C#N)c1cc(Cn2cncn2)cc(C(C)(C)C#N)c1
- AC50 [1]: 30 µM (active)

SMILES: O=C1NC(=O)c2ccccc21
- outcome [1]: inactive
